Compounds with a hit are over-represented: about 2.8% of the library has one in this group of screens.
Wnt act = Wnt/beta-catenin pathway activators, primary screen, cell-based, plate reader, single point. Wnt/beta-catenin reporter cell assay, activator. activation, % at 9.35 µM. AID 743398, 2014. actives 1.2% (n = 300,000); in the data active = activation above about 30%, passing the limit was not always enough; inconclusive = no clear call, values can overlap the other calls
MITF TRPM1 HTS = activators of MITF-driven TRPM1 promoter reporter, primary screen, cell-based, SK-MEL-5, luciferase, single point; actives 0.75% (n = 300,000); AID 588334, 2011; SK-MEL-5 TRPM1-promoter luciferase, 24 h; % of positive control, neutral wells = 0; activation, % at 12.5 µM;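 active = mean activation of at least 80% with every replicate also reaching 80%; inconclusive = mean reaches 80% but some replicate falls short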
FXN GAA850 act = FXN promoter activators, primary screen, cell-based, luciferase luminescence, HEK293 lucGAA850. HEK293 lucGAA850 FXN promoter luciferase reporter, 24 h; percent of 10 µM SAHA response. activation, % at 6 µM. actives 0.56% (n = 360,000). AID 540364, 2011;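 active = activation above the average of all compounds screened plus 3 SD, cutoff fixed separately per campaign, cut at about 7.5% in these data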
esBAF inh = Bmi1 luciferase reporter increase in mESCs, primary screen, esBAF inhibitor project, mouse ES cells, Bmi1 luciferase knock-in, single point; actives 2% (n = 350,000); 24 h; 100% = twice the neutral-well signal; reporter increase, % at 12.5 µM; in the data active = activation above about 40%; inconclusive = no clear call, values can overlap the other calls;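 note: a rise in the Bmi1 reporter signal indicates esBAF inhibition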
Numbers stand for hits; – = inactive; ? = inconclusive; · = no result given.

SMILES | Wnt act | MITF TRPM1 HTS | FXN GAA850 act | esBAF inh
Fc1cccc(/C=N/Nc2ccc3ccccc3n2)c1 | – | – | – | ·
O=C(Nc1ccc2c(c1)CCC2)c1cccc(OC(F)F)c1 | 64.9 | · | – | ?
CO[C@@H]1CN(C)C(=O)c2cc(NC(=O)C3CC3)ccc2OC[C@@H](C)N(C(=O)c2ccccn2)C[C@@H]1C | · | · | · | –
CC(C)(C)N=Cc1cc(-c2ccccc2)sc1O | 62.9 | · | – | 73.5
COc1cccc(OCc2cc(/C=N/Nc3ccc(C(=O)O)cc3)ccc2OC)c1 | – | – | – | 58.8
Cc1ccc(NC(=O)c2cccc3ccccc23)cc1 | – | · | – | 61
OC(c1ccc(F)cc1)c1nc(/C=C/c2ccccc2)cs1 (stereo unspecified) | ? | · | – | 50
Cc1[nH]n(-c2ccccc2)c(=O)c1N=Nc1ccc2c(c1)OCCO2 | 35.2 | – | – | ·
Cc1nc2sc(C(=O)Nc3ccccc3)c(N)c2c(C)c1[N+](=O)[O-] | 36.3 | – | – | ·
O=C(NCC[C@H]1CC[C@H](NC(=O)c2cnccn2)[C@@H](CO)O1)Nc1ccc(Cl)cc1 | · | · | · | –
Cc1ccc(S(=O)(=O)N(C)C[C@H]2Oc3ccc(NC(=O)NC4CCCCC4)cc3C(=O)N([C@H](C)CO)C[C@@H]2C)cc1 | · | · | · | –
Cc1ccc(N2CC(C(=O)Nc3ccc4c(c3)OCCO4)CC2=O)cc1C (stereo unspecified) | – | – | – | –
COc1ccc(C(=O)C(OC(=O)c2ccccc2)c2ccccc2)cc1 (stereo unspecified) | – | · | – | 84
COC(=O)C[C@@H]1C[C@@H]2c3cc(NC(=O)c4ccc5c(c4)OCO5)ccc3O[C@@H]2[C@@H](CO)O1 | · | · | · | –
CC(=O)Nc1ccc2c(c1)nc(CCN1CCC(C)CC1)n2C | – | – | – | –
COc1cccc(-c2nc3n(n2)CCc2ccccc2-3)c1 | 64 | · | – | –
CCc1cccc2c(C(=S)N3CCCC3)c[nH]c12 | · | – | – | –
C[C@H](CO)N1C[C@H](C)[C@H](CN(C)CC2CCCCC2)Oc2ccc(NC(=O)C3CCCCC3)cc2CC1=O | · | · | · | –
O=C(OCCOc1ccccc1)c1n[nH]c2ccccc12 | 38.3 | 106.0 | – | ?
COC(=O)[C@@H]1[C@@H](CO)[C@@H]2Cn3c(ccc(-c4ccccc4OC)c3=O)[C@@H]2N1CC1CCCC1 | · | · | · | –
O=C(NCC1CC1)Nc1cccc(Cl)c1 | – | – | – | –
O=C(Nc1ccccc1)C1=C[C@@H](C2CC2)C[C@@H](OCCCCO)O1 | ? | – | – | 67
O=C1NC(=S)NC1=Cc1ccc(Cl)cc1Cl | – | – | – | –
CC(=O)c1ccc(S(=O)(=O)N(Cc2cc3cc4c(cc3[nH]c2=O)OCCO4)CC2CCCO2)cc1 (stereo unspecified) | – | – | – | 46
CC(=O)c1cccc(Nc2nc(-c3cccnc3)cs2)c1 | – | · | – | 54.2
SMILES | Wnt act | MITF TRPM1 HTS | FXN GAA850 act | esBAF inh
N#Cc1cn(-c2ccccc2)nc1-c1ccc2c(c1)OCCO2 | – | 123.0 | – | 51.3
COc1ccc(-c2ccc3sc4ccccc4c(=O)c3c2)cn1 | 38.8 | – | – | –
COc1ccc(-c2nc3n(c2C)Cc2ccccc2-3)cc1 | 46.2 | · | – | ·
NC(=O)c1c(NC(=O)c2cccs2)sc2c1CCCCCC2 | · | 118.0 | – | 104.6
Cc1cc(C)n2c(Nc3ccc4c(c3)OCCO4)c(-c3ccc(C)o3)nc2n1 | – | – | – | 83
O=C(NCc1ccncn1)[C@H]1[C@H](CO)[C@H]2Cn3c(ccc(-c4cccc(F)c4)c3=O)[C@H]2N1CC1CC1 | · | · | · | –
COC(=O)CSc1nc2ccc(C)cc2cc1C#N | 67 | – | – | ·
O=C(CSc1nnc(-c2ccccn2)o1)Nc1cccc(Cl)c1 | – | · | – | 64.8
Cc1cccc(-n2ncc3c(N(C)Cc4ccccc4)ncnc32)c1 | ? | – | – | 53.3
CCCC#Cc1cnc2c(c1)C(=O)N([C@H](C)CO)C[C@H](C)[C@@H](CN(C)C(=O)Nc1ccccc1F)O2 | · | · | · | –
O=C(CN1C(=O)NC2(CCCCCC2)C1=O)c1ccc2c(c1)OCCO2 | 66.7 | · | – | –
CN(CC(=O)N1CCCCCC1)S(=O)(=O)c1ccc(F)cc1 | – | – | – | 54
C[C@@H]1CN([C@@H](C)CO)C(=O)c2cc(NC(=O)Cc3ccccc3)ccc2O[C@H]1CN(C)S(=O)(=O)c1cn(C)cn1 | · | · | · | –
C[C@@H]1CN([C@H](C)CO)C(=O)Cc2cc(NC(=O)Nc3ccc4c(c3)OCO4)ccc2O[C@H]1CN(C)S(=O)(=O)c1cccs1 | · | · | · | –
CCCCNC(=S)Nc1ccc(-c2nc3ccc(C)cc3s2)cc1 | – | – | – | –
COc1ccc(-c2coc3cc(O)cc(O)c3c2=O)cc1 | 55 | 97 | – | 46
CN(C)C(=O)C[C@H]1CC[C@H]2[C@@H](COc3ccc(NC(=O)c4ccc(F)c(F)c4)cc3C(=O)N2C)O1 | · | · | · | –
N/C(=N\c1nc2ccccc2o1)NC(=O)/C=C/c1ccccc1 | – | – | – | ·
CC(C)N1C(=O)S/C(=C/c2ccc3c(c2)n(C)c(=O)n3C)C1=O | · | · | – | –
CC1(c2ccccn2)Nc2ccccc2-c2nc3ccccc3n21 (stereo unspecified) | – | – | – | –
C[C@@H]1CN([C@H](C)CO)C(=O)c2cccc(NC(=O)C3CC3)c2O[C@@H]1CN(C)Cc1ccc(C(=O)O)cc1 | · | · | · | –
CCC(C)c1ccc(NC(=O)C2CC3CCC2C3)cc1 (stereo unspecified) | – | · | – | ·
O=C(Nc1nc(-c2ccccc2)cs1)c1cccc([N+](=O)[O-])c1 | · | – | – | 61.3
C[C@H](CO)N1C[C@H](C)[C@@H](CN(C)S(C)(=O)=O)Oc2ccc(NS(=O)(=O)c3cccs3)cc2C1=O | · | · | · | –
Cc1ccc(S(=O)(=O)N(C)C[C@H]2Oc3ccc(NC(=O)c4ccncc4)cc3C(=O)N([C@@H](C)CO)C[C@H]2C)cc1 | · | · | · | –
SMILES | Wnt act | MITF TRPM1 HTS | FXN GAA850 act | esBAF inh
C[C@H](CO)N1C[C@H](C)[C@@H](CN(C)C(=O)Nc2ccc3c(c2)OCO3)Oc2ncc(-c3cccnc3)cc2C1=O | · | · | · | –
O=C(NC1CCCCC1)N[C@@H]1CC[C@H](CCNS(=O)(=O)c2ccc(F)cc2)O[C@@H]1CO | · | · | · | –
Cc1c(NC(=O)c2cc(-c3ccc(Cl)c(Cl)c3)on2)c(=O)n(-c2ccccc2)n1C | – | – | – | –
Cc1nc2ccc(NC(=S)NCc3ccccc3)cc2nc1C | – | – | – | 41.3
Cc1cc2oc(=O)cc(CN3CCC(C)CC3)c2cc1Cl | – | – | – | 58
CCc1nnc(NC(=O)C2COc3ccccc3O2)s1 (stereo unspecified) | · | – | – | ·
O=C(Cc1ccncc1)NCC[C@@H]1CC[C@@H](NC(=O)C2CCOCC2)[C@@H](CO)O1 | · | · | · | –
COc1ccc(Cn2nnc(C(=O)Nc3ccc4c(c3)OCCO4)c2N)cc1Br | – | – | – | –
COc1cc(-c2nnc(COc3ccc(Cl)cc3C)o2)cc(OC)c1OC | – | – | – | –
Cc1ccn2cc(-c3ccc4c(c3)NC(=O)CO4)nc2c1 | – | 103.5 | – | ·
C=CCn1c(-c2cc(-c3ccccc3)sc2N)n[nH]c1=S | 41 | · | – | ·
O=S(=O)(Cc1nc2ccccc2s1)c1ccccc1 | – | – | – | 57.1
Cc1cccc(-n2ncc3c(N4CCC(C)CC4)ncnc32)c1 | 38.3 | – | – | –
O=C1/C(=C/c2ccccc2)CCCc2ccccc21 | – | · | – | 49
CCNC(=S)Nc1ccc2ncoc2c1 | – | – | – | –
COc1ccc2c(c1OC)C(=O)N(c1ccc(C)cc1)C2 | 44.3 | · | – | –
O=C(CSc1nnc(-c2cccs2)o1)c1cccs1 | · | ? | – | 104.0

Bioassay records as filed in PubChem.
